Laboratory results as given in ChEMBL document CHEMBL4513216, “Probing the Open Global Health Chemical Diversity Library for Multistage-Active Starting Points for Next-Generation Antimalarials” (ACS Infect Dis, 2020).
About 8,600 (12%) of roughly 69,000 compounds showed an effect of 50% or more. This excerpt belongs to a sample that is enriched for strong results.

System: Plasmodium berghei
Experiment: Screen against P. berghei liver stage (PbLuc), transformed with Luciferase, at 10uM
Assay type: functional, HepG2
Settings: tested at 10 uM

| Compound | INHIBITION [%] |
| --- | --- |
| CN(CCc1ccccc1)c1cnn(CC(=O)N2CCSCC2)c(=O)c1 | 38.5 |
| Cc1ncsc1CCC(=O)N1CCCC1c1cccnc1 (stereo unspecified) | -2.79 |
| O=C(NCc1ccccn1)[C@]12COC[C@H]1CN(Cc1cccnc1)C2 | -17.2 |
| CN1CCCC1c1cccc(Cc2ccccc2F)n1 (stereo unspecified) | 76.2 |
| CCC(C)NC(=O)Cn1c(Nc2cc(C)cc(C)c2)nc(C)cc1=O (stereo unspecified) | 55.4 |
| O=C1NCC2(CCCN(C(=O)c3c[nH]nc3-c3cccs3)C2)O1 (stereo unspecified) | 6.29 |
| CC(C)c1noc(CN2CCN(C(=O)c3ccc(F)cc3)CC2)n1 | 16.8 |
| COc1ccc(C(=O)Nc2cc(CC(C)C)nn2C)cc1 | 22.3 |
| CC(C)CCN1CC2(CCCN(C(=O)CNC(=O)N(C)C)C2)CCC1=O (stereo unspecified) | 19.4 |
| CCc1nc(CN2CCCC(Nc3ncnc4ccsc34)C2)no1 (stereo unspecified) | 88.5 |
| CCCc1nc(CN(CC)C(=O)c2ccc3c(c2)nnn3C)no1 | 52.8 |
| CN(Cc1nnc2n1CCC2)S(=O)(=O)c1ccc(Br)cc1Cl | 52.6 |
| CC(C)C1CN(C(=O)c2ccncc2)CCS1 (stereo unspecified) | 19.6 |
| Cc1cccnc1NCCNC(=O)C1CCN(Cc2ccco2)CC1 | 48.4 |
| Cn1ccnc1CNC(=O)c1cncc(C2CCNCC2)n1 | 27.6 |
| Cc1cc(C2CCCN(CC(=O)N3CCc4ccccc43)C2)n[nH]1 (stereo unspecified) | 15.2 |
| Cc1nc(CN(C)C2CCN(CCCOc3ccccc3C)C2)no1 (stereo unspecified) | 27.4 |
| CCc1nc2c(s1)C(N(C)C(=O)c1csnn1)CCC2 (stereo unspecified) | 68 |
| COc1ccccc1NC(=O)CCNC(=O)c1ccoc1 | -37.8 |
| CN(Cc1cccnc1)C1CC2(CCN(C(=O)c3cnccn3)CC2)C1 | 21.7 |
| Cc1cc(Nc2ncccn2)nc(C2CCCN(CCO)C2)n1 (stereo unspecified) | -3.94 |
| O=C(O)c1cc(-c2ccc3c(c2)OCO3)cc(S(=O)(=O)NC2CC2)c1 | 8.74 |

| Compound | INHIBITION [%] |
| --- | --- |
| CC(C)(CO)Nc1c(NCc2ccncc2)c(=O)c1=O | 32.8 |
| CC(C)c1ccc(CN2CCN(C(=O)c3cc(C4CC4)[nH]n3)CC2)cc1 | 60.2 |
| COC(=O)c1cnc2c(c(C)nn2C)c1OC | 66.8 |
| Cc1ccc(C(CNCc2nccn2C)N2CCOCC2)s1 (stereo unspecified) | 47.4 |
| CCC1CN(Cc2cccc(C(=O)N(C)C)c2)CCN1CCOC (stereo unspecified) | -34 |
| CCc1noc(CNc2ccc(F)cc2OCC2CC2)n1 | -29.9 |
| COCc1noc(-c2ccc(N3CCCCC3CO)nc2)n1 (stereo unspecified) | 90.1 |
| N#CCCN(Cc1ccccn1)C(=O)Nc1cccc(F)c1 | -27.6 |
| CCC[C@@H]1CN(S(=O)(=O)c2ccc3[nH]c(=O)[nH]c3c2)C[C@H]1NC(C)=O | 3.73 |
| COc1ccc(N2CCN(Cc3nc(CSC)no3)CC2=O)cc1 | -42.9 |
| Cc1cc(Cl)c(C)c(S(=O)(=O)N2CCN(Cc3ccccn3)CC2)c1Cl | 18.6 |
| COc1ccc(C[C@H]2CN(C(=O)C3CC3)CC[C@H]2OC)cc1 | 11.2 |
| CC(CN1CCOC1=O)NC(=O)c1cccc(C#N)c1 (stereo unspecified) | 42.1 |
| Cc1cc(NC(=O)NCC(c2ccccc2)N2CCOCC2)n(C)n1 (stereo unspecified) | -2.53 |
| CN(Cc1ccc(C2CC(=O)Nc3n[nH]cc32)o1)S(C)(=O)=O (stereo unspecified) | -38.1 |
| Cn1cc(CCNCC2CNc3ccnn3C2)cn1 (stereo unspecified) | 71.4 |
| COc1ccc(CNc2c(N3CCN(C(C)=O)CC3)c(=O)c2=O)cc1 | 54 |
| O=C([C@H]1C[C@H]2OCC[C@H]2N(Cc2ccoc2)C1)N1CCCO1 | 19.4 |
| COCCCN(Cc1ccncc1)C(=O)CSc1ccc(F)cc1 | 25.8 |
| FCCOc1cccc(NCc2c[nH]nc2-c2cccnc2)c1 | 34.6 |
| CCSCCNC(=O)c1cnc(-c2ccccc2)nc1O | 40.3 |
| Cc1cc(CN2CCOC(CNc3cccnn3)C2)on1 (stereo unspecified) | 2.3 |

| Compound | INHIBITION [%] |
| --- | --- |
| Cc1c(C[S+](C)[O-])cccc1NC(=O)c1cc(Cl)ccn1 (stereo unspecified) | -42.1 |
| COCCn1cc(NC(=O)NC(C)CCc2ccccc2)ccc1=O (stereo unspecified) | 28.7 |
| Cc1cccc(NC(=O)C2CSCN2C(=O)c2cnccn2)c1C (stereo unspecified) | 33.35 |
| CCc1nccn1CCC(=O)N1CCCC1c1cncc(NC)n1 (stereo unspecified) | 2.365 |
| O=C1CC(c2ccncc2)C2(CCN(CCc3ccccc3)CC2)N1 (stereo unspecified) | 90.8 |
| CC1CCC2(CC1)Nc1ccccc1CO2 (stereo unspecified) | 29.7 |
| Cn1cc(CN2CCCC23CCN(C(=O)c2cccn2C)CC3)cn1 | 66 |
| CC(C)OCc1ccccc1CNC(=O)C(C)(C)C | 68.6 |
| Cn1c(=O)[nH]c(=O)n2c(CC(=O)Nc3ccccc3)cnc12 | 32.5 |
| COCc1cccc(NCc2cccnc2)c1 | 36.5 |
| CCN1CC(COc2ccccc2)Oc2ncccc2S1(=O)=O (stereo unspecified) | 13.9 |
| COc1cccc(COCC(=O)NC(C)c2nnc3n2CCC3)c1 (stereo unspecified) | -0.613 |
| Fc1ccc(CNCCn2cccn2)cc1F | 26.9 |
| CSCCCN(CCN1CCOCC1)Cc1ccco1 | 45.8 |
| CCCc1noc(CN2CCN(c3nccs3)CC2)n1 | -4.16 |
| CCN1CCCn2c(nc(CNC(=O)c3cnoc3C)cc2=O)C1 | -24 |
| CN(C)CCN(Cc1ccc(Cl)cc1)C(=O)c1cc[nH]n1 | 10 |
| O=C([C@H]1C[C@H]2OCC[C@H]2N(C(=O)C2CCOCC2)C1)N1CCCCO1 | 28.3 |
| CC(O)c1cn(CC2CCN(C(=O)CN(C)C(C)C)CC2)nn1 (stereo unspecified) | 8.51 |
| COc1cccc2c1OCC(Cc1cnc(N)c(C)c1)C2 (stereo unspecified) | 14.5 |
| CC(C)(NC(=O)Cc1ccccc1F)C(=O)O | -16 |
| COc1ccc2cc(C3CN(C(=O)N(C)C)CCO3)ccc2c1 (stereo unspecified) | 85.4 |

| Compound | INHIBITION [%] |
| --- | --- |
| OCCC1CN(c2ncnc3[nH]cnc23)CCN1Cc1ccccc1F (stereo unspecified) | 10.3 |
| N#CCSCCCN1CCN(C(=O)c2cccc(Cl)c2)CC1 | 10.7 |
| CN1CCN(C(=O)c2ccc3c(c2)[nH]c(=O)n3C2CCCC2)CC1 | 58.2 |
| CC(C(=O)NCCc1ccc2c(c1)OCCO2)n1cncn1 (stereo unspecified) | 35.4 |
| O=C(NCC(F)(F)F)c1ccc(-n2cccn2)nn1 | -27.8 |
| O=C(Cc1cccs1)Nc1cnn(C2CCOC2)c1 (stereo unspecified) | 5.91 |
| Cc1noc([C@@H]2C[C@H]3OCC[C@H]3N(S(=O)(=O)c3cccnc3)C2)n1 | 30.1 |
| CCn1c(CNC(=O)Nc2nc(C)c(C)o2)nc2ccccc21 | 44.8 |
| CN1CCCN(c2nccc(-c3cc(C(=O)O)ccn3)n2)CC1 | 41.4 |
| O=C(NCC1CC1)C1CCC2(CCN(C(=O)c3cccs3)CC2)O1 (stereo unspecified) | -14.7 |
| CC(=O)N1CCN(Cc2ccccn2)CC2(CC(=O)N(C)C2)C1 (stereo unspecified) | 14.1 |
| C[S+]([O-])CCNC(=O)N1CCN(c2cc(F)ccc2F)CC1 (stereo unspecified) | 0.348 |
| Cc1c(C(=O)NCC(C)C)nnn1-c1cccc2c1CCN(C(C)C)C2 | 38 |
| CCOCC(=O)Nc1nccn1Cc1ccccc1Cl | 22.8 |
| Cc1c(C(=O)NCCC2CN(C)CCO2)n(C)c2c(C)cccc12 (stereo unspecified) | 33.4 |
| CC(=O)N[C@@H]1Cc2ccccc2[C@H]1Nc1cc(C2CC2)ncn1 | 35 |
| Cc1cccc(OCC2CCCN(C(=O)CCn3ccccc3=O)C2)c1 (stereo unspecified) | -10.2 |
| Cc1noc(C)c1S(=O)(=O)NCC(O)c1ccc2c(c1)CCO2 (stereo unspecified) | 42.3 |
| N#Cc1ccc(CS(=O)(=O)NC(=O)COc2ccc3c(c2)CCC3)cc1 | -57.66 |
| Cc1ncc(-c2ccnc(N3CCCCCC3)n2)c(-c2cccnc2)n1 | 12.7 |
| Cc1cs/c(=N\C(=O)Cn2nc(N3CCSCC3)ccc2=O)[nH]1 | 10.1 |
| CC(C)C(=O)NC1CCCN(C(=O)c2ccc(O)c(Cl)c2)C1 (stereo unspecified) | 66.2 |

| Compound | INHIBITION [%] |
| --- | --- |
| CCn1ncc(S(=O)(=O)N2CCCC3(CC=CNC3=O)C2)c1C (stereo unspecified) | 46.2 |
| CCc1ccc(CN2CCc3ncnc(-c4cccnc4)c3CC2)o1 | -48.8 |
| CCOCCC(=O)N1C[C@@H]2CC[C@H]1CN(c1ncccn1)C2 | 43.2 |
| COc1cccc(CNC(=O)c2ccccc2-n2cc(CN)cn2)c1 | 5.11 |
| O=C(CNC(=O)Nc1c(F)cc(F)cc1-c1ccccc1)NC1CC1 | 3.93 |
| O=C([C@@H]1CCO[C@@H]2CCN(CCc3ccccc3)C[C@@H]21)N1CCCC1 | -101 |
| CC(C)OCCCNC(=O)CN(c1ccc(F)c(F)c1)S(C)(=O)=O | 62.3 |
| COc1ccc(CCC(=O)N2CCNCC2C(=O)N2CCCC2)cc1 (stereo unspecified) | 32.1 |
| COCCC(=O)N1CCC2(CN(Cc3cccc(Cl)c3)C2)C1 | 81.2 |
| CC(C)(C)n1nc(C(=O)NC2CCN(CC(N)=O)CC2)cc1C1CC1 | 5.03 |
| NC(=O)N1CCCN(C2CCCCc3ccccc32)CC1 (stereo unspecified) | 13.7 |
| Cc1cccc(CN2C[C@@H]3COC[C@]3(CNC(=O)C3CCC3)C2)c1 | 65.7 |
| Cn1nnnc1SCC1(O)CCCCC1 | 1.74 |
| Cc1ccc2nc(C(=O)N3CCCC[C@]4(C)NC(=O)CCC[C@H]34)cn2c1 | -56.2 |
| COc1cc2nc(C)n(CC(=O)NCCCO)c(=O)c2cc1OC | -5.01 |
| N#Cc1ccc(F)c(CN2CCNC(=O)C2c2cccs2)c1 (stereo unspecified) | 23.1 |
| CN(Cc1cn2c(n1)CN(Cc1nccs1)CC2)Cc1ccco1 | 43.9 |
| Cc1ncc(CN(C)CCO)c2cc(C(=O)c3ccc(Br)cc3)oc12 | 36.8 |
